High-throughput results deposited in PubChem by National Center for Advancing Translational Sciences (NCATS).
Tb PYK inh: inhibitors of Trypanosoma brucei pyruvate kinase. Q57TT1. TbPYK enzyme, Kinase-Glo Plus ATP luminescence, 45 min. Potency, µM (titrated, usually from 76.8 µM), for inactives: top-dose activity, negative = inhibition, most hits filed as inhibitors. 410,000 tested, 0.12% active; also: potency is read from the fitted curve at half-maximal effect; nearly all actives have a fitted effect of over 50% in size
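Luminescence from Kinase-Glo Plus, added after a 45-minute room-temperature reaction, served as the end-point read-out. The enzyme and substrate were preincubated with compound before ADP (130 uM final) initiated turnover. Concentration-effect curves came from normalized qHTS data.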
FMDV inh: antivirals against foot and mouth disease virus; FMDV antiviral cell-based qHTS; Potency, µM (highest dose often 57.9 µM), inactives show at the highest dose activity change, negative = inhibition, actives largely listed as inhibitors; 410,000 tested, 1.2% active; calls by dose curve; tested in HEK293T cells; also: read-out not given here; potency is read from the fitted curve at half-maximal effect; nearly all actives have a fitted effect of over 45% in size
HCMV antiviral: human cytomegalovirus inhibition | HFF cells, HCMV-luciferase reporter, 72 h; active compounds read low | activity change, negative = inhibition, % at 57.5 µM | 410,000 tested, 4.5% active | AID 1259415; in the data active = activity change below about -60%; inconclusive = no clear call, values can overlap the other calls; inactive = above about -39%
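Two-dose cell screen: HFF monolayers treated with compounds and infected with luciferase-expressing HCMV at 1 PFU/cell, 72 h at 37C, then lysed for luciferase measurement.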
RE007 growth inh: less growth of the S. pombe RE007 Vpr strain | S. pombe RE007 Vpr strain, BacTiter-Glo ATP luminescence, 24 h | Potency, µM (doses to about 92.2 µM), for the others: top-dose activity change, negative = less growth, hits mostly inhibitors | 360,000 tested, 0.21% active | AID 651644; active = well fitted falling curve with a large enough effect; inconclusive = small, poorly fitted or top-dose-only effect; inactive = no such curve, though single readings can be large or run the other way; also: potency is read from the fitted curve at half-maximal effect; nearly all actives have a fitted effect of over 50% in size
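Fission yeast RE007 carrying one integrated HIV-1 vpr copy, seeded at OD 0.01 in PMG+AL medium with 23 nL pinned compound. Grown 24 h at 30 degrees; viability read by BacTiter-Glo luminescence after 5 min.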
Giardia FBPA inh: Giardia lamblia aldolase inhibition; A8B2U2; purified Giardia FBPA; Potency, µM (series often up to 59.6 µM), for inactives: top-dose activity, negative = inhibition, usual class: inhibitors; 290,000 tested, 0.71% active; AID 2451; also: potency is read from the fitted curve at half-maximal effect; nearly all actives have a fitted effect of over 55% in size
Target sequence (A8B2U2 whole entry, looked up): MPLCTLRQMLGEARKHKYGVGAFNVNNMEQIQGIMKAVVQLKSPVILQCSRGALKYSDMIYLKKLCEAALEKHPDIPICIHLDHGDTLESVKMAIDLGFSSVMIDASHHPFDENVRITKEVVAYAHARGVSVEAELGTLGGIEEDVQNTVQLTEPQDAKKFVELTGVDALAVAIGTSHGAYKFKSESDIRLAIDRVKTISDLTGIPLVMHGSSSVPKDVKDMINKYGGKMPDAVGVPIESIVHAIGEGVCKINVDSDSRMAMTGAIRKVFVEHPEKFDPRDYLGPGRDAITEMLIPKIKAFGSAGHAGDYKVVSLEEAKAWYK
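Giardia FBPA (40 nM reagent) was preincubated 10 min at RT with compound (up to 57.5 uM final), then substrate plus GAPDH/TPI/NAD/arsenate coupling system with diaphorase/resazurin was added; resorufin fluorescence (525/598 nm) was read after 20 min.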
Sm TGR inh: blocks Schistosoma mansoni thioredoxin glutathione reductase; Q962Y6; purified TGR, DTNB reduction, TNB absorbance 405 nm; Potency, µM (doses to about 114 µM), inactives show at the highest dose activity change, negative = inhibition, most hits filed as inhibitors; 360,000 tested, 3% active; AID 485364; also: potency is read from the fitted curve at half-maximal effect; nearly all actives have a fitted effect of over 60% in size
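TGR 20 nM + NADPH 100 uM (dispensed conc.), cpd preinc 15 min RT; start with NADPH (500 uM addition) then DTNB (15 mM addition). Kinetic TNB absorbance, 405 nm filter. Four-parameter Hill fit across titration.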
Starred values were filed as active, the others as inactive; ? = inconclusive; / = not tested or not shown; [ ] = dose if it differs, or a comment. Most compounds without a hit are left out; they make up all but 7.7% or so of the library. Unless noted, calls follow the shape of the dose curve; as a rule, active = well fitted curve in the direction sought with a large enough effect; inconclusive = small, poorly fitted or top-dose-only effect, or another doubt; inactive = no such curve, though single readings can be large; an effect the other way counts as inactive or inconclusive. % is scaled to controls: 0 for no effect and ±100 for the full control effect.

SMILES	Tb PYK inh	FMDV inh	HCMV antiviral	RE007 growth inh	Giardia FBPA inh	Sm TGR inh
CCOc1ccc(-c2ccc(NS(=O)(=O)c3cc(C)c(C)cc3C)cc2)nn1	-0.1%	39.4%	-77.1*	/	/	5.7%
CCOc1ccc(NC(=O)CSc2ncc3c(n2)-c2ccccc2N(Cc2ccccc2C)S3(=O)=O)cc1	0.3%	-7.0%	2.9	/	/	2.4%
CCOC(=O)c1ccc(N2C(=O)CC(N3CCC(C#N)(c4ccccc4)CC3)C2=O)cc1 (stereo not given)	-6.1%	?	-0.3	22.4µM*	-1.6%	44.7µM*
COc1ccc(NC(=O)CCS(=O)(=O)c2cc3c(cc2C)NC(=O)CO3)cc1Cl	3.2%	-24.7%	9.6	/	/	10.2%
O=Cc1cccc(Oc2ccc([N+](=O)[O-])cc2[N+](=O)[O-])c1	0.8%	-4.7%	?	-13.8%	-29.5%	44.7µM*
COc1cc2c(cc1NC(=O)/C=C/c1ccccc1)oc1ccccc12	3.3%	/	-64.2*	-3.0%	-2.1%	-23.0%
C[C@@H](NC(=O)c1[nH]cnc1C(=O)Nc1ccc(Cl)cc1)c1ccccc1	-2.7%	-4.0%	-70.5*	3.2%	/	2.0%
Cc1[nH]c2ccccc2c1C(c1ccccn1)c1c(C)[nH]c2ccccc12	2.8%	-20.5%	39.0	4.7%	?	5.62µM*
C[C@@](N)(C(=O)O)[C@@H]1C[C@@H]1C(=O)O	/	39.8µM*	/	/	/	/
Cc1oc(-c2cccc(Cl)c2)nc1Cn1c(SCc2ccccc2F)nc2ccncc21	-0.3%	-6.9%	24.7	/	/	-4.0%
Cc1ccc(S(=O)(=O)Nc2cc(C(C(=O)OC(C)C)C(=O)C(F)(F)F)c(O)c3ccccc23)c(C)c1 (stereo not given)	-10.5%	15.4%	-21.5	-6.0%	-23.1%	-22.4%
COc1ccc(N2C(=O)CC(NCC#N)C2=O)cc1 (stereo not given)	-8.3%	-17.8%	31.1	?	-0.1%	14.1µM*
Cn1c2c(c(=O)c3ccccc31)C[C@@H](O)C(C)(C)O2	/	3.0%	/	/	1.2%	/
Cc1cc(C(=O)CSc2nc(N)cc(N)n2)c(C)n1C1CC1	-1.6%	6.9%	-3.1	4.5%	?	-30.9%
COCC1=C(C(=O)OC(C)OC(=O)OC(C)C)N2C(=O)C(NC(=O)/C(=N/OC)c3csc(N)n3)[C@H]2SC1 (stereo not given in full)	-9.6%	/	/	/	/	/
COC(=O)c1sc2ncccc2c1OCc1cccc(Cl)c1	3.3%	15.4%	-102.0*	8.8%	-9.7%	9.5%
CCc1ccccc1NC(=O)Cn1nnc(-c2nc(-c3ccncc3)no2)c1N	-6.0%	-11.0%	?	/	/	3.8%
CCOc1cc(NC(=O)c2ccccn2)c(OCC)cc1NC(=O)c1ccccc1	0.6%	-2.2%	-64.0*	3.3%	3.1%	1.3%[57.1 µM]
Cc1cccc(NC(=O)CN2C(=O)N/C(=C/c3cc(C)n(-c4ccncc4)c3C)C2=O)c1	-9.0%	-23.2%	-24.6	4.4%	-4.5%	2.2%
COc1ccc(C(=O)Nc2nc3c(s2)CCc2cc(OC)ccc2-3)cc1	-12.2%	?	-32.7	/	/	-4.5%
CCc1ccc(NC(=O)CSc2ccc(-c3ccco3)nn2)cc1	-11.3%	-12.5%	14.1	-3.3%	-0.8%	20µM*
COc1ccccc1-c1cc2c(c(OC)c1)OCCN(CCC(C)c1ccc(C)o1)C2 (stereo not given)	/	-11.0%	/	/	/	/
Cc1ccc(-c2nc(CS(=O)CC(=O)NCc3ccccc3)c(C)o2)cc1 (stereo not given)	-7.3%	3.4%	20.7	-5.7%	5.3%	39.8µM*
Cc1ccc2nc(NC(=O)c3ccccn3)sc2c1	-15.1%	8.91µM*	-98.4*	?	?	11.6%
CCC(Cc1ccccc1)NCc1c(C(=O)O)c(C)n(Cc2ccccc2)c1C (stereo not given)	-9.1%	-8.4%	-74.2*	5.3%	-0.1%	-4.1%
